# Source: PubChem
# PfM18AAP inh = PfM18AAP inhibitors, malaria aminopeptidase, primary screen, biochemical, QFRET, recombinant enzyme; inhibition, % at 7.35 µM; 290,000 tested, 1.2% active; H-Glu-NHMec fluorogenic cleavage; M18 aspartyl aminopeptidase (Plasmodium falciparum 3D7); AID 1822, 2009;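 active means inhibition above the campaign mean inhibition over all tested compounds plus 3 SD, cut at about 28% in these data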;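 further: 0% = plate median of test compound wells and 100% = 2 mM ZnCl2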
# pPAFAH FP inh = pPAFAH enzyme inhibitors, primary screen, biochemical, fluorescence polarization, human; Platelet-activating factor acetylhydrolase (Homo sapiens), Q13093; 330,000 tested, 1.5% active; inhibition, % at 3.39 µM; recombinant pPAFAH, FP-rhodamine probe fluorescence polarization; AID 463082, 2010;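 active means inhibition above the mean inhibition across the screen plus 3 SD, cut at about 25% in these data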;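 further: inhibitors block binding of the rhodamine activity-based probe so polarization drops; 0% = enzyme with DMSO and 100% = wells lacking pPAFAH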
# DSG3 Ab inh = inhibitors of pemphigus antibody binding to DSG3, primary screen, biochemical, bead-based, flow cytometry, scFv-GFP. 310,000 tested, 0.48% active. Desmoglein-3 (Homo sapiens), P32926. binding (percent of control), % at 10 µM. DSG3-coupled beads, scFv-anti-DSG3-GFP binding; stronger effect = lower value;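 active means binding more than 3 SD below its plate's average and above zero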;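 further: hits lower antibody fragment binding to DSG3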
# PAFAH2 inh = PAFAH2 enzyme inhibitors, primary screen, biochemical, fluorescence polarization, human | Platelet-activating factor acetylhydrolase 2, cytoplasmic (Homo sapiens), Q99487 | recombinant PAFAH2, FP-rhodamine activity probe | inhibition, % at 3.39 µM | 340,000 tested, 0.99% active;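 active means inhibition above the mean over all tested compounds plus 3 SD, cut at about 30% in these data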;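 further: inhibitors block probe labeling of enzyme so polarization drops; 0% = enzyme with DMSO and 100% = wells lacking PAFAH2 protein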
# PAFAH1B3 FP inh = PAFAH1B3 enzyme inhibitors, primary screen, biochemical, fluorescence polarization, human; Platelet-activating factor acetylhydrolase IB subunit alpha1 (Homo sapiens), Q15102; recombinant PAFAH1B3, FP-rhodamine probe; inhibition, % at 3.39 µM; 340,000 tested, 0.28% active; AID 492972, 2010;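 active means inhibition above the screen-wide average of all tested compounds plus 3 SD, cut at about 25% in these data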;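 further: 0% = enzyme with DMSO only and 100% = wells lacking PAFAH1B3 protein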
# PAFAH1B2 inh = PAFAH1B2 enzyme inhibitors, primary screen, biochemical, fluorescence polarization, human; inhibition, % at 3.39 µM; AID 492953, 2010; 340,000 tested, 1.2% active; recombinant PAFAH1B2, FP-rhodamine activity probe; Platelet-activating factor acetylhydrolase IB subunit alpha2 (Homo sapiens), P68402;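 active means inhibition above the mean of all tested compounds plus 3 SD, cut at about 24% in these data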;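 further: 0% = enzyme with DMSO and 100% = wells lacking PAFAH1B2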
# PAFAH1B3 confirm = PAFAH1B3 enzyme inhibitors, confirmation, biochemical, fluorescence polarization, human; 390 tested, 30% active; shares compounds with PAFAH1B3 FP inh; recombinant PAFAH1B3, FP-Rh activity-based probe; inhibition, % at 3.39 µM; AID 493032, 2011;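 active means average inhibition over triplicate runs above the hit cutoff set in the earlier primary screen, cut at about 25% in these data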;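 further: 0% = enzyme with DMSO and 100% = wells lacking PAFAH1B3 protein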
# * hit, by the source's call; x = no result given. This is a sample that favours compounds with a hit; in the whole collection about 3.8% have one here.
SMILES,PfM18AAP inh,pPAFAH FP inh,DSG3 Ab inh,PAFAH2 inh,PAFAH1B3 FP inh,PAFAH1B2 inh,PAFAH1B3 confirm
CNC(=O)c1[nH]nc2c1CCc1cc(OC)ccc1-2,5,0,114,29,28*,15,9
Cc1ccc(CNC(=O)CN2C(=O)CSc3ccc(S(=O)(=O)N4CCCCC4)cc32)cc1,2,1,94,4,-4,6,x
Cc1ccc(CNc2ccc(O)cc2)cc1,11,x,98,22,39*,18,10
O=C([C@H](Cc1ccccc1)N1C(=O)c2ccccc2C1=O)N1CCOCC1,-4,-5,x,-14,4,-7,x
CN(C)c1ccc(NC2=C(Cl)C(=O)c3ccccc3C2=O)cc1,-15,15,95,15,39*,24,23
Cc1ccc(S(=O)(=O)Nc2ccc3c(c2)C(=O)N([C@@H](C)CO)C[C@@H](C)[C@@H](CN(C)CC2CC2)OCCCC[C@@H](C)O3)cc1,x,x,99,x,x,x,x
O=C1c2ccccc2C(=O)c2c1oc(C(F)(F)F)c2C(=O)c1ccccc1,-3,4,96,14,40*,11,27*
CCc1cccc(C)c1NC(=O)c1ccc2c(c1)CCN2S(C)(=O)=O,-13,7,93,5,8,-3,x
COC(=O)Cc1cc(=O)n2[nH]c(C)cc2n1,7,3,100,-5,4,1,x
C/C(=N/Nc1ccc(C(=O)O)cc1)c1ccc2c(c1)Nc1ccccc1S2,x,x,86,25,26*,6,19
O=C(O)c1c[nH]c2nccnc12,x,x,101,x,x,x,x
COc1ccccc1N(/N=C1\Sc2ccccc2C1=O)C(C)=O,1,11,118,4,51*,10,54*
CCN(c1ccccc1)S(=O)(=O)c1ccc(NN)nc1,x,0,x,4,9,3,x
Cn1c(=O)c2cc(NCc3ccccc3)nnc2n(C)c1=O,-9,10,118,17,66*,12,12
CCOC(=O)C1=C(CSc2nc(CC)c(C)cc2C#N)OC(N)=C(C#N)C1c1ccc(OC)cc1 (configuration not stated),13,-1,x,-10,-3,-2,x
FC(F)(F)C1=Nc2cccc3cccc(c23)N1,x,x,92,-2,35*,19,40*
Cc1nc(S/C(=C\c2ccc(-c3ccc(C(=O)O)c(Cl)c3)o2)C(=O)O)n[nH]1,25,x,91,29,42*,15,27*
Cc1c(C#N)c(N)nc2c3c(sc12)NC(=O)CC3c1ccc(Cl)cc1 (configuration not stated),-4,7,102,2,3,6,x
CC(=O)N(C1=C(Cl)C(=O)c2ccccc2C1=O)C1CCCCC1,-60,1,109,5,33*,4,18
Cc1c(N=C2C=CC(=O)c3ccccc32)c(=O)n(-c2ccccc2)n1C,9,x,101,19,47*,21,37*
C=CCn1c(SCC(=O)Nc2cc(C)on2)nnc1-c1ccccc1F,x,-1,91,-3,12,4,x
O=C(O)c1ccc(Nc2nc(-c3ccc([N+](=O)[O-])cc3)nc3ccccc23)cc1,-4,x,83,11,26*,8,14
O=C1c2ccccc2C(=O)N1c1nccs1,x,x,110,-4,14,-1,x
C[C@@H]1CN([C@@H](C)CO)C(=O)Cc2cc(NS(=O)(=O)c3cn(C)cn3)ccc2O[C@@H]1CN(C)C(=O)Nc1ccccc1,x,6,97,-4,26*,3,10
Cc1nc2ccc(C(=O)N/N=C/c3cc([N+](=O)[O-])ccc3O)cc2[nH]1,-10,13,84,1,27*,7,24
